# Screening data deposited in PubChem BioAssay by Broad Institute.
# FGF22 binding: shifts melting point of recombinant human FGF22; Q9HCT0; AID 651658; recombinant FGF22 thermal shift, SYPRO orange fluorescence; percent of sucrose octasulfate shift, DMSO zero; activity (Tm shift, normalised), % at 9.99 µM; 340,000 tested, 1.5% active;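 active = mean Tm shift, scaled 0 neutral to 100 positive control, at about 1.3% or above, every replicate too, limit read from the data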
# PvdQ acylase: P. aeruginosa PvdQ acylase inhibition. 340,000 tested, 0.063% active. inhibition, % at 10 µM. purified PvdQ acylase, fluorescence plate reader. AID 488965; in the data active = inhibition above about 30%, passing the limit was not always enough;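 also: 0% = vehicle neutral wells and 100% = reference inhibitor wells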
# CDK5 p35 inh: blocks human CDK5/p35 kinase activity; Q00535+Q15078; Recombinant CDK5/p35, ADP-Glo luminescence, 60 min; inhibition, % at 10 µM; 330,000 tested, 0.01% active; AID 488839;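 active = highest replicate inhibition of at least 50% and at least 75% of replicates reaching 50%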;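 also: plate controls were DMSO neutral control for no effect and GW8510 at 10 µM for full effect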
# Target sequence (Q00535 whole entry, looked up): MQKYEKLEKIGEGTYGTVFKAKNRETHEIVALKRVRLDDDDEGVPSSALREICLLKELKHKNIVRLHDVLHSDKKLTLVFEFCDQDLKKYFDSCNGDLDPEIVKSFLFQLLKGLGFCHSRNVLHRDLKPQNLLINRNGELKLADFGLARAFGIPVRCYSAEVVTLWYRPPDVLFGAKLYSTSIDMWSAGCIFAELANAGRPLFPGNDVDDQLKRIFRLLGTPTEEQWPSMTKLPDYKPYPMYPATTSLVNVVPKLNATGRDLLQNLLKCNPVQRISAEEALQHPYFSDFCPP
# Target sequence (Q15078 whole entry, looked up): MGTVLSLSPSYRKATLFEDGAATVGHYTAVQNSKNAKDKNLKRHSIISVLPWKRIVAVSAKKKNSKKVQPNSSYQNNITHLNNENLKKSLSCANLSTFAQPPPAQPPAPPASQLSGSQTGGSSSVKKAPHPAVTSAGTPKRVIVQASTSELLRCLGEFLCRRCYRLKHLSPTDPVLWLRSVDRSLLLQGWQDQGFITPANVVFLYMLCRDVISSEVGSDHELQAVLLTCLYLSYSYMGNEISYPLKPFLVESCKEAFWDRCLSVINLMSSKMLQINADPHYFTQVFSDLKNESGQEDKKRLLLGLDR
# dFosB activator: enhances mouse delta FosB homodimer DNA binding; P13346; 340,000 tested, 0.99% active; purified delta FosB, TAMRA-CDK5 oligo fluorescence polarization; percent of positive-control signal above neutral wells; activation, % at 25 µM;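 active = mean activation above about 17%, with every replicate also reaching it, limit read from the data, passing the limit was not always enough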
# PglD DTNB: blocks C. jejuni PglD acetyltransferase activity. inhibition, % at 12.5 µM. purified PglD enzyme, DTNB colorimetric CoA detection. 360,000 tested, 0.098% active; in the data active = inhibition above about 16%, passing the limit was not always enough
# SIRT5 block: blocks human SIRT5 desuccinylation of peptide | Q9NXA8 | Purified SirT5, succinyl-peptide AMC, trypsin-coupled fluorescence | inhibition, % at 15 µM | 330,000 tested, 1.1% active; in the data active = inhibition above about 15%
# PglD confirm: PglD (C. jejuni) inhibition confirmation | shares compounds with PglD DTNB | Purified C. jejuni PglD, DTNB absorbance 412 nm | inhibition, % at 20 µM | 320 tested, under 10 active | AID 743156;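 active = mean inhibition across replicates of at least 20% with every single replicate also at 20% or more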;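 also: initial rate of CoA release by acetyl transfer from AcCoA to the UDP-4-amino sugar; 0% = median of neutral control wells and 100% = median of positive control wells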
# Numbers without * were called inactive; . = no result given; ! = not active in a repeat. Hits are enriched below; roughly 2.8% of the tested compounds scored in any of these assays.
SMILES,FGF22 binding,PvdQ acylase,CDK5 p35 inh,dFosB activator,PglD DTNB,SIRT5 block,PglD confirm
Oc1c(N=Nc2ccc(F)cc2)ccc2ccccc12,0,-8,3,15,3,-2,.
C[C@H](NC(N)=O)C(=O)Nc1ccc2c(c1)OCO2,0,-14,2,-6,22*,0,3
O=[N+]([O-])c1cccnc1Oc1ccc(OCc2ccccc2)cc1,0,-13,-1,2,4,-2,.
Cn1nc([N+](=O)[O-])nc1N1CCOCC1,.,2,1,2,21*,.,1
C=C(C)C(=O)Nc1cccc(C2=NOC3(C2)C[C@@H](C(N)=O)N(C(=O)C2(C)CC2)C3)c1 (some centres not stated),.,-14,-2,-18,23*,.,2
Cc1cc(C)c2c(N)c(C(=O)c3ccc(Cl)cc3)sc2n1,0,20,3,5,-1,-2,.
C[C@@H]1CCCCO[C@@H](CN(C)C(=O)CCC(F)(F)F)[C@@H](C)CN([C@H](C)CO)C(=O)c2cc(NC(=O)CCCN(C)C)ccc2O1,0,.,.,.,0,.,.
OCCC1CN(Cc2ccsc2)CCN1C1CCCC1 (configuration not stated),0,-12,-7,3,1,2,.
CCCCn1c(SCC(=O)N2CCCCC2)nc2cc(S(N)(=O)=O)ccc21,.,-3,1,-11,45*,.,2
COc1cccc(C(=O)NNC(=O)C(=O)Nc2cccc(Cl)c2C)c1,0,-4,-9,-3,22*,-2,10
Cc1cc(C)n2nc(C(=O)OCC(=O)c3cc(C)n(C)c3C)nc2n1,.,-2,-1,-5,3,.,.
Nc1c(N2CCCC2)c2ccccc2oc1=O,0,-7,0,-7,21*,-4,-4
CC(=O)NCC(=O)OCC(=O)c1ccc(Cl)cc1,0,2,-1,-1,26*,-1,4
CC1(C)C(=O)Nc2ccccc2N1C(=O)CSc1nnc2ccccn12,0,-4,1,-2,35*,4,-1
CCC(=O)Nc1ccccc1C(=O)OCC(=O)Nc1ccc(S(N)(=O)=O)cc1,.,-16,0,0,31*,.,-3
C[C@@H]1CCCCO[C@@H](CN(C)C(=O)Nc2ccc3c(c2)OCO3)[C@@H](C)CN([C@H](C)CO)C(=O)c2cc(NC(=O)CCCN(C)C)ccc2O1,-1,.,.,.,2,2,.
CC(=O)Nc1ccc(/C=N/Nc2nc3ccccc3[nH]2)cc1,0,-8,1,11,.,-1,.
COC(=O)c1cccc(NC(=S)NCCC2=CCCCC2)c1,.,13,0,-1,66*,-8,2
Cc1cccc(NC(=O)CN(C)C(=O)C2CC2)c1C,0,-11,-10,-1,22*,-3,4
Cc1ccc(NC(=O)Cn2nc(-c3ccccc3)nc2-c2ccccc2)c(C)c1,0,-7,-1,13,.,0,.
COc1cc2c(c(OC)c1OC)CC(c1ccccc1)=C(c1ccccc1)CC2NC(=O)C(F)(F)F (configuration not stated),0,.,.,.,.,-4,.
C[C@@H]1CN([C@@H](C)CO)S(=O)(=O)c2ccc(C3=CCCC3)cc2O[C@@H]1CN(C)Cc1ccccc1F,-1,.,.,.,-2,-5,.
Cc1noc(C)c1NC(=O)N(C)C[C@H]1OCCCC[C@H](C)Oc2ccc(NS(=O)(=O)c3c(C)noc3C)cc2C(=O)N([C@@H](C)CO)C[C@@H]1C,0,.,.,.,-2,-1,.
O=C(NC1CCCCC1)c1cccc(NC(=O)c2ccccc2Cl)c1,0,.,.,.,22*,-3,1
O=C(c1cc(-c2ccc(Cl)cc2)on1)N1CCOCC1,.,-13,-2,-7,24*,-2,2
SMILES,FGF22 binding,PvdQ acylase,CDK5 p35 inh,dFosB activator,PglD DTNB,SIRT5 block,PglD confirm
Cc1ccc(S(=O)(=O)N(C)C)cc1NC(=O)CSc1nnnn1-c1ccc(O)cc1,0,0,1,-4,28*,-3,-8
C/C(=N/NC(=O)c1ccco1)c1cccc(NC(=O)c2ccc(C)o2)c1,.,0,1,-9,-3,.,.
CC(=O)c1ccc(N2CCN(CCC#N)CC2)c(F)c1,.,9,-2,2,26*,.,1
CC1CN(c2ccc([N+](=O)[O-])c(NCCOc3ccccc3)c2)CC(C)N1 (configuration not stated),0,8,-2,3,-10,-3,.
CCN(CC)C1CCN(C(=O)c2ccc(OC3CCN(C(=O)CCOC)CC3)cc2)C1 (configuration not stated),0,.,.,.,26*,.,5
O=c1oc2ccccc2cc1-c1cn2ccccc2n1,0,5,5,-5,.,-2,.
O=C(NCCc1ccc(Cl)cc1)C1CCN(S(=O)(=O)c2cccs2)CC1,.,-4,-4,-9,21*,.,0
Cc1cc(=O)[nH]c(CN2CCC(c3ccccc3)CC2)n1,0,-11,0,1,.,3,.
N#C/C(=N\O)c1nc2ccccc2[nH]1,.,-5,1,0,.,.,.
CCC(=O)N1C[C@@H](C)[C@@H](OC)CN(C)C(=O)c2ccc(NC(=O)Nc3ccccc3)cc2OC[C@@H]1C,0,.,.,.,4,3,.
Cc1ccc(S(=O)(=O)N[C@H]2CC[C@H](CC(=O)NCCCN(C)C)O[C@@H]2CO)cc1,0,.,.,.,1,-9,.
C#CC[N+](C)(C)CCN1C(=O)C2C(c3ccccc3)C=CC(c3ccccc3)C2C1=O (configuration not stated),0,-9,1,-5,.,-2,.
COc1cccc(CNCCc2c[nH]c3ccccc23)c1OCc1ccc(F)cc1,.,-2,-1,5,26*,.,1
COc1ccc(C(=O)N/C(=C\c2ccc(Cl)cc2)C(=O)NCCN2CCOCC2)cc1,0,.,.,.,-4,0,.
CCCNC(=O)[C@@H]1[C@@H](CO)[C@@H]2Cn3c(ccc(-c4ccc(OC)cc4)c3=O)[C@@H]2N1CCC,0,.,.,.,0,-14,.
O=Cc1ccc(OCCN2CCCC2=O)cc1,0,-1,3,-11,44*,-1,-4
Cc1c(Cl)c([N+](=O)[O-])nn1Cc1ccc(C(=O)N/N=C\c2cccc(Br)c2)o1,.,2,2,7,-4,.,.
Cc1noc(C)c1S(=O)(=O)Nc1ccc2c(c1)C(=O)N([C@H](C)CO)C[C@@H](C)[C@H](CN(C)C)OCCCC[C@@H](C)O2,.,.,.,.,-2,-2,.
